Structures are written as SMILES. This is part of a sample that, as a whole, favours compounds with a hit. Of some 83,000 tested, about 20% had one in any assay.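 Percent growth is the endpoint: 0 to 100 indicates growth inhibition (40 means 60% inhibition), 0 means no net growth, and negative values indicate cell death.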 Values without a mark were called inactive. Activity calls are given as the source filed them. Rule for the calls: active = growth percent below 10; inactive = the rest.

The assay relates to HCT-15 colon. The assay is described as follows: NCI-60 one-dose screen, 48 h (100 = growth as untreated, 0 = no growth, -100 = all killed). As to conditions: 10 µM unless noted.
Consider `Cn1/c(=N\N=C\c2ccccc2OCCO)sc2ccccc21`, for which the growth is 82.4%. Under `C=C1C(=O)C2CCC1C2` (configuration not stated) stands 99.8%; under `CC(C)C(C)(C)C(=O)C(C)(C)C(C)(C)C`, 96.9%. Turning to `Cc1ccc(OC(=O)c2ccccc2)cc1`, the growth was 118%.

Consider `CCOC(=O)c1cc(Cl)c(O)c(Cl)c1`, for which the growth was 104%. Take `C[n+]1cc2cc3c(cc2c2ccccc21)OCO3`: the growth was 97.2%.

With `Cc1ccc(Cc2ccc(C)cc2)cc1`, the growth was 101%. For `NCCCN1CCCC1=O`, the growth was 116%. Regarding `CCCCCCCCCCCCCCCCCCSC(=N)N`, the growth is 66.6%. The same measure for `C=C1C(=O)C2CCN1CC2`: 105%. With `Cc1ccc[n+](CCC(N)=O)c1`, the growth is 111%. As for `N#CC1(O)CCCCC1`, the growth is 99.6%. `CCOC(=O)CO`: the growth was 115%. `CCOC(=O)N[C@H]1CCc2cc(OC)c(OC)c(OC)c2-c2ccc(SC)c(=O)cc21`: the growth is 7.82% (active).

For the compound `CC1CCC(C)(C)c2ccccc21` (configuration not stated), the growth was 101%. Under `O=C1C=Cc2ccccc2/C1=C/c1[nH]c(=O)[nH]c1O` stands 59.7%. Under `CCN(CC)CCCC(C)NC(=S)N/N=C(\C)c1ccccn1` (configuration not stated) stands 32.7%; under `Cn1c(=O)c2[nH]c(CC(=O)O)nc2n(C)c1=O`, 107%. Under `Cc1ccc(/C=N/NC(N)=S)s1` stands 109%; under `CCNC(=O)Oc1ccc[nH]c1=O`, 97.9%. Take `Cc1cccc(C)c1NC(=S)/N=C\c1c(O)[nH]c(=O)[nH]c1=O`: the growth is 107%.

Turning to `Cc1ccc(C)c(CCO)c1`, the growth is 112%.
